Measured values reported in PubChem BioAssay.
The source made the active and inactive calls.

Columns and labels:
[1] = small molecules captured by biotinylated probe aFSTL3 – biochemical, small-molecule microarray, fluorescence 635/667, stem cell growth factor project, primary screen (AID 1064); conditions: higher = more signal;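 note: measures binding of the biotinylated anti-FSTL3 antibody to printed compounds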
[2] = binders from COS7 lysate, DM2A8 probe, primary screen, torsin A project, cell lysate, small-molecule microarray, fluorescence 635/667 (AID 1065); conditions: higher = more signal, COS7 lysate expressing mutant human TOR1A
[3] = small molecules captured by biotinylated probe aFGF2 – biochemical, small-molecule microarray, fluorescence 635/667, stem cell growth factor project, primary screen (AID 1067); conditions: higher = more signal;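 note: measures binding of biotinylated aFGF2 protein to printed compounds on slides; z-score merges feature fluorescence and signal-to-noise across triplicate slides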
[4] = small molecules captured by biotinylated probe aFGF10 – biochemical, small-molecule microarray, fluorescence 635/667, stem cell growth factor project, primary screen (AID 1071); conditions: higher = more signal;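 note: score merges 667 nm spot intensity and signal to noise from triplicate slides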
[5] = biological target: Neurogenic locus notch homolog protein 2 (Homo sapiens) (UniProt Q04721); assay: small molecules binding Notch2 protein – biochemical, small-molecule microarray, 635 nm fluorescence, stem cell growth factors, primary screen (AID 1073); conditions: higher = more signal
Chain of Neurogenic locus notch homolog protein 2 (Homo sapiens) (Q04721 whole entry, looked up, canonical isoform): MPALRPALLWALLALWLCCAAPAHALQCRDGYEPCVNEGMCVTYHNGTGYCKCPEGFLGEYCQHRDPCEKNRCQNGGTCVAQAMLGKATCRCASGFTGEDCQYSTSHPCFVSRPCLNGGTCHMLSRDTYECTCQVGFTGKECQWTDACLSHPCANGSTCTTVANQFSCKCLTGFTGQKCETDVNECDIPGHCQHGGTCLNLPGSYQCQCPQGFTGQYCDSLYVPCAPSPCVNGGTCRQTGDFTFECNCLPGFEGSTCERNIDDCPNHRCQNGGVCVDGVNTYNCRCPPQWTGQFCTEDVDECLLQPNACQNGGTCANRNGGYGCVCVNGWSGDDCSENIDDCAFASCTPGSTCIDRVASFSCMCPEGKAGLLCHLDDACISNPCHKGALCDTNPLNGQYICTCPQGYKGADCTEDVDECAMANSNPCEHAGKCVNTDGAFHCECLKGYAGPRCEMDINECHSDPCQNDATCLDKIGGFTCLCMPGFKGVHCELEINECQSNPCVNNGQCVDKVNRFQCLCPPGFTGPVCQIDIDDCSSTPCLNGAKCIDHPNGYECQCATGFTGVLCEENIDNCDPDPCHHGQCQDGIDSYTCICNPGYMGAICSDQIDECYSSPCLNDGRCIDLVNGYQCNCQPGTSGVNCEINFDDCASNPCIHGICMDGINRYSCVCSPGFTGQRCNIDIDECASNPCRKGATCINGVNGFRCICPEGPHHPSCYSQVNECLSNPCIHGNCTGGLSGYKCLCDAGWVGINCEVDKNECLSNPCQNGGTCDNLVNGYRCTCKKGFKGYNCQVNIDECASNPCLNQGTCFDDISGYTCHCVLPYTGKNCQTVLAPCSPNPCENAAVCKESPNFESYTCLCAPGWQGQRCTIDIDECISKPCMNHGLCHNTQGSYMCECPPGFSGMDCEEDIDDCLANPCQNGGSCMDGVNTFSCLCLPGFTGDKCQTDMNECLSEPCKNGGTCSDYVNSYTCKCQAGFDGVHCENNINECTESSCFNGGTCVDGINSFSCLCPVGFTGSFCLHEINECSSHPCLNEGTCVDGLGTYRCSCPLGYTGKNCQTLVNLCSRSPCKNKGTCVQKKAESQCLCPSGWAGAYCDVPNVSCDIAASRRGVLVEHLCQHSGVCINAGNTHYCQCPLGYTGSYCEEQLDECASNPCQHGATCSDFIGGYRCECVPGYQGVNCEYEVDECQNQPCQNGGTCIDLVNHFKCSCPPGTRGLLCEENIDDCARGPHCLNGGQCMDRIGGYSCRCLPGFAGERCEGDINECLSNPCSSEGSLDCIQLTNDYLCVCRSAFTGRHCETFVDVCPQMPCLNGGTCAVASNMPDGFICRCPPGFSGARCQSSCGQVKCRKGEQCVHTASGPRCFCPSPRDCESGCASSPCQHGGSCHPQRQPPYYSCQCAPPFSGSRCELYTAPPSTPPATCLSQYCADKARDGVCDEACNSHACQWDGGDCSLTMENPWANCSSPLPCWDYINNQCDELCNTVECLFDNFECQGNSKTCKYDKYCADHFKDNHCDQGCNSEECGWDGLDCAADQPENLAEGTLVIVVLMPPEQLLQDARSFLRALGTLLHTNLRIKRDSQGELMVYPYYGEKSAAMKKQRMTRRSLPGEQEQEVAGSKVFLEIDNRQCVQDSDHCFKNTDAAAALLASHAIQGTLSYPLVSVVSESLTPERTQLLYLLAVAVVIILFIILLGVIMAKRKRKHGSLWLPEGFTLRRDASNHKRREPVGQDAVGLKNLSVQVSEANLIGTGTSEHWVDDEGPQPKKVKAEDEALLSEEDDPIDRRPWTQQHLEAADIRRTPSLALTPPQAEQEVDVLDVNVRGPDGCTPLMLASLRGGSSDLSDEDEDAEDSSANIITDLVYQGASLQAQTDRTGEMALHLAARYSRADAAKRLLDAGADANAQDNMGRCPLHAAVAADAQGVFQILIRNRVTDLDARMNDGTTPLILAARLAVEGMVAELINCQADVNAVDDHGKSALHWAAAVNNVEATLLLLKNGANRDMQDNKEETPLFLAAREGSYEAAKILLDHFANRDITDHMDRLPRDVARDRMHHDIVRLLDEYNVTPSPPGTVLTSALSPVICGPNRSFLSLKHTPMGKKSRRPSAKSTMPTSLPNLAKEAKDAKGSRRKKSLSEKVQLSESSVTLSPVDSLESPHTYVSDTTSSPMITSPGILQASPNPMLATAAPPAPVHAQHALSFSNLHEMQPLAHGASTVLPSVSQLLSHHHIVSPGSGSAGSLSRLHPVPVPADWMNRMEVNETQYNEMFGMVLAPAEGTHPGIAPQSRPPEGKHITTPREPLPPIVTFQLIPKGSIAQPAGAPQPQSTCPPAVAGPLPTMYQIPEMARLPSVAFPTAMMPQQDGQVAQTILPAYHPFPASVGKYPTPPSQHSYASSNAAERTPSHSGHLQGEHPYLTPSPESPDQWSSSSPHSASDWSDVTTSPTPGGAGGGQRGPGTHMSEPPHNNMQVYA

[6] = biological target: Pro-neuregulin-1, membrane-bound isoform (Homo sapiens) (UniProt Q02297); assay: small molecules binding neuregulin-1 protein – biochemical, small-molecule microarray, fluorescence 635/667, psychiatric disease protein project, primary screen (AID 1075); conditions: NRG1 binding, 635 nm fluorescence, higher = more signal;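 note: score combines 667 nm spot fluorescence with signal to noise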
Chain of Pro-neuregulin-1, membrane-bound isoform (Homo sapiens) (Q02297 whole entry, looked up, the tested form may be a part, canonical isoform): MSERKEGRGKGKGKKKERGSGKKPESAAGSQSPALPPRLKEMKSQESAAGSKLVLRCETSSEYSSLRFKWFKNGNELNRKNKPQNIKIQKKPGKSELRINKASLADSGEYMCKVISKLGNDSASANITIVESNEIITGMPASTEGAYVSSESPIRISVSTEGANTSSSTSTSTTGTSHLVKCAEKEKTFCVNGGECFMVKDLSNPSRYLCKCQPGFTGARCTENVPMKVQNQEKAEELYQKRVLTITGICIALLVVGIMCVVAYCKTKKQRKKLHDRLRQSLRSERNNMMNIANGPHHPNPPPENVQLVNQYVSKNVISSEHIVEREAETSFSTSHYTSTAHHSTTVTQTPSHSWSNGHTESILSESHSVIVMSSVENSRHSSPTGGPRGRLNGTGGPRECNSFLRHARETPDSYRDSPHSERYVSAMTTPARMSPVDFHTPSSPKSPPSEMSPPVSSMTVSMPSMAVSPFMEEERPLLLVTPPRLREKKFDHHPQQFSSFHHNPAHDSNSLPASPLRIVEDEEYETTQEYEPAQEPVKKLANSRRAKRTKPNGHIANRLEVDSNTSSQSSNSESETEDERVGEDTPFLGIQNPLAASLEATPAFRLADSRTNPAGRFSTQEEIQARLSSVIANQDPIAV

[7] = test system: Neuregulin-1 EGF-like domain; assay: small molecules binding NRG1 EGF domain – biochemical, small-molecule microarray, 635 nm fluorescence, primary screen (AID 1081); conditions: higher = more signal;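 note: binding of the protein to compounds printed on small-molecule microarray slides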
[8] = FRG1 expression reporter modulators in myotubes – cell-based, C2C12 myotubes, firefly/Renilla luciferase, luminescence, FRG1 inhibition for FSHD, primary screen (AID 1084); conditions: FRG1 promoter luciferase, higher = more signal, called active from +8 up or from −8 down
[9] = small molecules captured by biotinylated probe aFST – biochemical, small-molecule microarray, fluorescence 635/667, stem cell growth factor project, primary screen (AID 1086); conditions: higher = more signal;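 note: score merges 667 nm fluorescence with signal-to-noise of each printed compound spot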
[10] = binders of probe aHhip on microarray, primary screen, stem cell growth factor project, biochemical, small-molecule microarray, fluorescence 635/667 (AID 1087); conditions: higher = more signal;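 note: score merges spot fluorescence at 667nm with spot signal to noise ratio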

Cc1ccc(S[C@]2(C(=O)NCC(F)(F)F)CC(=O)N(Cc3cc(C(F)(F)F)cc(C(F)(F)F)c3)[C@@H]2c2ccc(CO)cc2I)cc1
composite z-score [1]: 0.225
composite z-score [2]: 1.52
composite z-score [3]: -0.128
composite z-score [4]: -0.41
composite z-score [5]: -1.14
composite z-score [6]: 0.848
composite z-score [7]: 0.434
z-score [8]: -0.326 (inactive)
composite z-score [9]: -0.666
composite z-score [10]: -0.409

CCCCC[C@H]1OC[C@@]23C=C(Br)[C@@H](CC12)[C@@]1(CO1)C3=O (stereo not given in full)
composite z-score [1]: -0.41
composite z-score [2]: 0.878
composite z-score [3]: -0.2
composite z-score [4]: -0.112
composite z-score [5]: -0.308
composite z-score [6]: -0.556
composite z-score [7]: -0.497
z-score [8]: 0.201 (inactive)
composite z-score [9]: -0.252
composite z-score [10]: -0.132

C=CCNC(=O)[C@@H]1[C@H]2C(=O)O[C@H](c3ccccc3)[C@H](c3ccccc3)N2[C@H](c2ccc(O)cc2)[C@@]12C(=O)N(C(=O)OCCOC)c1ccc(C#CC3=CCCCC3)cc12
composite z-score [1]: -0.254
composite z-score [2]: 0.467
composite z-score [3]: -0.021
composite z-score [4]: 0.512
composite z-score [5]: 0.761
composite z-score [6]: 1
composite z-score [7]: 1.17
z-score [8]: 0.816 (inactive)
composite z-score [9]: 0.668
composite z-score [10]: 0.951

C=CCC(OC(C)=O)[C@@H]1[C@@H](N(Cc2ccc(-c3ccccc3)cc2)C(=O)c2ccc(-c3ccccc3)cc2)c2cc(OCCCO)ccc2N1C(=O)c1ccc2ccccc2c1 (stereo not given in full)
composite z-score [1]: 0.0946
composite z-score [2]: 0.107
composite z-score [3]: -0.128
composite z-score [4]: 0.178
composite z-score [5]: -0.443
composite z-score [6]: -0.227
composite z-score [7]: -0.896
z-score [8]: 0.807 (inactive)
composite z-score [9]: 0.352
composite z-score [10]: -0.353

CC1=C2[C@@H](CCc3ccccc3)OB(O)C[C@@H]2[C@@H]2C(=O)N(C)C(=O)[C@@H]2C1
composite z-score [1]: -0.366
composite z-score [2]: -0.19
composite z-score [3]: -0.104
composite z-score [4]: 0.496
composite z-score [5]: 0.849
composite z-score [6]: 1.09
composite z-score [7]: -0.0884
z-score [8]: 1.26 (inactive)
composite z-score [9]: 0.438
composite z-score [10]: -0.171

COCCCNC(=O)[C@@]1(CCC(=O)OC(C)(C)C)N=C(c2ccc(OCCCO)cc2)O[C@H]1c1ccccc1N=[N+]=[N-]
composite z-score [1]: 0.913
composite z-score [2]: 1.5
composite z-score [3]: 0.0999
composite z-score [4]: 1.14
composite z-score [5]: 1.41
composite z-score [6]: 1.9
composite z-score [7]: 1.4
z-score [8]: 2.62 (inactive)
composite z-score [9]: 1.03
composite z-score [10]: 0.0053

COC(=O)C1=CC(CCCO)=CC(c2cccs2)N(C)C=C1C(=O)OC (stereo not given)
composite z-score [1]: 0.0256
composite z-score [2]: -0.106
composite z-score [3]: -0.0737
composite z-score [4]: -0.379
composite z-score [5]: -0.324
composite z-score [6]: 1.08
composite z-score [7]: 1.33
z-score [8]: -0.656 (inactive)
composite z-score [9]: -0.0824
composite z-score [10]: -0.0994

COCCOC(=O)N1C(=O)[C@@]2(c3cc(C#CC4(O)CCCCCC4)ccc31)[C@H](C(=O)N1CCc3cc(OC)c(OC)cc3C1)[C@H]1C(=O)O[C@H](c3ccccc3)[C@H](c3ccccc3)N1[C@@H]2c1ccc(OCCO)cc1
composite z-score [1]: -0.409
composite z-score [2]: 0.502
composite z-score [3]: 0.0088
composite z-score [4]: 0.467
composite z-score [5]: 1.24
composite z-score [6]: 0.675
composite z-score [7]: 1.18
z-score [8]: 1 (inactive)
composite z-score [9]: 0.198
composite z-score [10]: -0.0994

O=C1N(Cc2ccccc2)c2ccccc2C[C@]12N=C(c1ccc(OCCCO)cc1)O[C@@H]2c1ccccc1
composite z-score [1]: 0.0854
composite z-score [2]: 0.278
composite z-score [3]: -0.125
composite z-score [4]: 0.576
composite z-score [5]: 0.699
composite z-score [6]: 0.888
composite z-score [7]: 1.09
z-score [8]: -0.724 (inactive)
composite z-score [9]: -0.0607
composite z-score [10]: -0.0994

C=CCNC(=O)[C@@H]1[C@H]2C(=O)O[C@H](c3ccccc3)[C@H](c3ccccc3)N2[C@H](c2ccccc2OCCO)[C@@]12C(=O)Nc1ccc(C#CCCO)cc12
composite z-score [1]: -0.501
composite z-score [2]: 0.143
composite z-score [3]: 0.0013
composite z-score [4]: 0.0379
composite z-score [5]: 0.611
composite z-score [6]: 0.99
composite z-score [7]: 1.19
z-score [8]: -0.452 (inactive)
composite z-score [9]: 0.954
composite z-score [10]: 0.154

COC(=O)[C@@]1(Cc2ccc(F)cc2)[C@H]2c3cc(C(=O)N(C)C)n(Cc4ccc(OC(F)(F)F)cc4)c3C[C@H]2CN1C(=O)c1ccccc1
composite z-score [1]: -0.252
composite z-score [2]: 0.34
composite z-score [3]: -0.12
composite z-score [4]: 0.369
composite z-score [5]: 0.708
composite z-score [6]: 0.109
composite z-score [7]: 0.429
z-score [8]: 0.306 (inactive)
composite z-score [9]: 0.402
composite z-score [10]: -0.305

COC(=O)C1(CC(C)C)C=C2C(=C(c3ccccc3)C(=O)C2C)CN1 (stereo not given)
composite z-score [1]: 1.92
composite z-score [2]: 0.442
composite z-score [3]: 0.669
composite z-score [4]: 0.746
composite z-score [5]: 1.1
composite z-score [6]: 1.02
composite z-score [7]: 0.78
z-score [8]: 1.19 (inactive)
composite z-score [9]: 1.15
composite z-score [10]: 0.935

CN(C)C(=O)[C@]1(CCC(=O)OC(C)(C)C)N=C(c2ccc(OCCCO)cc2)O[C@@H]1c1ccccc1CN=[N+]=[N-]
composite z-score [1]: 0.292
composite z-score [2]: 1.28
composite z-score [3]: 0.485
composite z-score [4]: 0.488
composite z-score [5]: 0.934
composite z-score [6]: 1.89
composite z-score [7]: 1.15
z-score [8]: 3.58 (inactive)
composite z-score [9]: 1.34
composite z-score [10]: -0.476

O=C1NC(=O)C2C1C=CC(C(O)c1ccco1)N2Nc1ccc(Cl)cc1Cl (stereo not given)
composite z-score [1]: 0.388
composite z-score [2]: -0.13
composite z-score [3]: -0.0375
composite z-score [4]: -0.0728
composite z-score [5]: 0.42
composite z-score [6]: 0.825
composite z-score [7]: 1.24
z-score [8]: 1.62 (inactive)
composite z-score [9]: 0.549
composite z-score [10]: -0.126

COc1ccc(C#Cc2ccc3c(c2)[C@]2(C(=O)N3)[C@H](C(=O)O)[C@H]3C(=O)O[C@H](c4ccccc4)[C@H](c4ccccc4)N3[C@@H]2c2ccc(O)cc2)cc1
composite z-score [1]: 0.499
composite z-score [2]: 0.928
composite z-score [3]: -0.0557
composite z-score [4]: 0.221
composite z-score [5]: -0.0571
composite z-score [6]: 0.418
composite z-score [7]: 1.28
z-score [8]: 0.247 (inactive)
composite z-score [9]: 0.105
composite z-score [10]: -0.134

[N-]=[N+]=NCc1ccccc1[C@H]1OC(c2ccc(OCCCO)cc2)=N[C@@]1(Cc1ccccc1N=[N+]=[N-])C(=O)NCC(O)CO (stereo not given in full)
composite z-score [1]: -0.0235
composite z-score [2]: 0.651
composite z-score [3]: 0.0342
composite z-score [4]: 0.867
composite z-score [5]: 1.24
composite z-score [6]: 1.68
composite z-score [7]: 1.13
z-score [8]: 1.5 (inactive)
composite z-score [9]: 1.43
composite z-score [10]: -0.31

NC(=O)[C@H]1[C@@H]2C(=O)O[C@@H](c3ccccc3)[C@@H](c3ccccc3)N2[C@@H](c2ccc(OCCO)cc2)[C@]12C(=O)Nc1ccc(C#CCCO)cc12
composite z-score [1]: 0.127
composite z-score [2]: 0.685
composite z-score [3]: -0.0524
composite z-score [4]: 0.715
composite z-score [5]: 0.874
composite z-score [6]: 0.874
composite z-score [7]: 1.02
z-score [8]: 1.7 (inactive)
composite z-score [9]: 0.232
composite z-score [10]: -0.275

CCN(CC)c1ccc(N2CC=CC34O[C@@H]5/C=C\CCCOC(=O)C5[C@H]3C(=O)N(C(C)CO)[C@@H]4C2=O)cc1 (stereo not given in full)
composite z-score [1]: -0.136
composite z-score [2]: -0.207
composite z-score [3]: -0.175
composite z-score [4]: -0.136
composite z-score [5]: -0.0693
composite z-score [6]: 1.87
composite z-score [7]: 1.31
z-score [8]: -0.768 (inactive)
composite z-score [9]: -0.285
composite z-score [10]: -0.236

CCCC1(C(=O)OC)C=C2C(=C(C)C(=O)C2C)CN1 (stereo not given)
composite z-score [1]: 0.948
composite z-score [2]: -0.313
composite z-score [3]: -0.0296
composite z-score [4]: -0.0572
composite z-score [5]: -0.326
composite z-score [6]: -0.74
composite z-score [7]: 0.188
z-score [8]: 3.02 (inactive)
composite z-score [9]: 0.454
composite z-score [10]: -0.0645

CCC#CCN(Cc1ccccc1Br)[C@H](/C=C/C1CC1)[C@@H](O)Cc1ccccc1
composite z-score [1]: 0.689
composite z-score [2]: 0.131
composite z-score [3]: -0.17
composite z-score [4]: -0.548
composite z-score [5]: -1.46
composite z-score [6]: -0.285
composite z-score [7]: -0.33
z-score [8]: -1.96 (inactive)
composite z-score [9]: -0.17
composite z-score [10]: -0.169

COC(=O)[C@@]1(Cc2ccc(OC)cc2)[C@H]2c3cc(C(=O)N(C)C)n(Cc4ccc(C)o4)c3C[C@H]2CN1C(=O)c1ccccc1
composite z-score [1]: 0.429
composite z-score [2]: -0.342
composite z-score [3]: 0.0807
composite z-score [4]: 0.423
composite z-score [5]: 1.61
composite z-score [6]: 1.85
composite z-score [7]: 1.24
z-score [8]: -0.472 (inactive)
composite z-score [9]: 1.16
composite z-score [10]: 1.48
